A selection: hits, their analogues and other compounds. The true share with any hit is near 1.7%.
KCNH2 3.1 inh: KCNH2 3.1 (human) potassium channel inhibition; U2OS KCNH2 3.1, thallium flux FluxOr; active compounds read low; activity change, % (tested at about 1.8 µM); 340,000 compounds, 0.95% hits; AID 720553;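 active = maximum activity change below -70%; inconclusive = maximum activity change from -70% to -50%; inactive = maximum activity change above -50%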;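 also: thallium influx rate constant from kinetic fluorescence after stimulation buffer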
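Kinetic fluorescence (2 min after stimulation buffer) measures Tl+ influx through KCNH2 3.1 expressed by viral transduction in U2OS cells; the rate constant is normalized against DMSO controls serving as positive and negative references.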
Giardia kill: Giardia lamblia killing. activity change, % at 7.66 µM, hits read low. Giardia lamblia trophozoite viability. 340,000 compounds, 0.15% hits; in the data active = activity change below about -80%; inconclusive = between about -30% and that limit;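 also: parasites exposed to compound for two days anaerobically before the ATP read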
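Trophozoites 100 cells/well + cpd; 48 hrs, 37 deg C, anaerobic. ATPLite 1-Step added, 15-30 min RT, luminescence read (ATP-based viability).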
KCNH2 WT inh: inhibitors of human wildtype KCNH2 potassium channel. Q12809. U2OS, BacMam KCNH2, thallium flux FluxOr; active compounds read low. activity change, % at 1.84 µM. 340,000 compounds, 0.37% hits;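 active = maximum activity change below -70%; inconclusive = maximum activity change between -70% and -50%; inactive = maximum activity change above -50%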
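U2OS cells transduced with wild-type KCNH2 virus are loaded with FluxOr dye for 45 min, and thallium flux is measured in kinetic reads before and after stimulation buffer. Rate constants are normalized to DMSO controls.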
USP1 inh: blocks the human USP1/UAF1 deubiquitinase complex | O94782 | recombinant USP1/UAF1, Ub-Rhodamine cleavage fluorescence | Potency, µM (highest dose often 57.1 µM), for the others: top-dose activity change, negative = inhibition, hits mostly inhibitors | 390,000 compounds, 0.23% hits | AID 743255; active = well fitted inhibition curve with a large enough effect; inconclusive = small, poorly fitted or top-dose-only effect; inactive = no such curve, though single readings can be large or run the other way; also: potency is read from the fitted curve at half-maximal effect; nearly all actives have a fitted effect of over 60% in size
Target sequence (O94782 whole entry, looked up): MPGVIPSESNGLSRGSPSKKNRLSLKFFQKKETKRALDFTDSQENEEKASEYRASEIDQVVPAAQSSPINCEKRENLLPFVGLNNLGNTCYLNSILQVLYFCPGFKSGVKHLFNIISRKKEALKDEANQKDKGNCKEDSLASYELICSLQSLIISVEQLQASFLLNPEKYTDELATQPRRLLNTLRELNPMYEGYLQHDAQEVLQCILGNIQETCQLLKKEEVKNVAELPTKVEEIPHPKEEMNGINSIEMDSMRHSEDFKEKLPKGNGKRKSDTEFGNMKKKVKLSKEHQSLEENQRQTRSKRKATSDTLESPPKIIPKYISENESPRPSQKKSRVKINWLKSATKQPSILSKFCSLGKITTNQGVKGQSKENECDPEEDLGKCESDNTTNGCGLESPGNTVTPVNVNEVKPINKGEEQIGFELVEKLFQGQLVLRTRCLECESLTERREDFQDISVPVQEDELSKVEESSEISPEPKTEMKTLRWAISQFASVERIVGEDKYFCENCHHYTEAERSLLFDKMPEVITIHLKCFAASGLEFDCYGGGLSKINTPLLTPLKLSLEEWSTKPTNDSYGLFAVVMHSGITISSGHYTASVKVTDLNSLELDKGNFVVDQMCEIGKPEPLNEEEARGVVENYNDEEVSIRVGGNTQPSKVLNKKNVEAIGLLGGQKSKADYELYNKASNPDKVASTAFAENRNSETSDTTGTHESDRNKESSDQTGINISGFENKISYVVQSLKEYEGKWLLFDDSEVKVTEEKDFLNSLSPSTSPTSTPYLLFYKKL
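Step one: compound is pinned into 1nM USP1/UAF1 in HEPES pH 7.8 buffer with TCEP. Step two: 15 min room-temperature incubation. Step three: Ub-Rho (150nM final) starts cleavage, tracked by fluorescence over six one-minute reads.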
Coupling enz: inhibits coupling enzyme system, counter-screen for aldolase hits; coupling enzyme system counterscreen, AmpLite Red fluorescence; 290,000 compounds, 0.67% hits; AID 2472; activity change, negative = inhibition, % at 58.2 µM, hits read low; in the data active = activity change below about -30%
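Compounds tested against the coupling enzymes alone at 57.5 uM final; readout was AmpLite Red fluorescence (525/598 nm) after 20 min at RT.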
Active calls of the source: *; i = inactive; u = inconclusive; x = no result given; [ ] = remark or other dose. % is scaled to controls: 0 for no effect and ±100 for the full control effect.

SMILES	KCNH2 3.1 inh	Giardia kill	KCNH2 WT inh	USP1 inh	Coupling enz
CCN(CC)CCNC(=O)Nc1ccc2c(c1)N(Cc1ccccc1)C(=O)c1ccccc1S2	x	x	x	-22%	x
O=C(NCC(=O)N(c1cccnc1)C(C(=O)NC1CCCCC1)c1ccccc1F)c1ccco1 (configuration not stated)	-193*	1	-149*	-8%	1
O=c1cc(-c2cccc(F)c2)[nH]c2ccccc12	-71*	-2	2	u	3
c1ccc2oc(SCc3cn4ccsc4n3)nc2c1	-21	-6	3	-4%	3
CCOc1ccc(-n2c(-c3ccc(OC)cc3)c[n+]3c2CCCCC3)cc1	-32	-3	-20	-7%	3
COc1ccc(-c2ccc3c(c2)S(=O)(=O)c2cccc(C(=O)NC4CCCC4)c2C3=O)cc1OC	15	1	6	-21%	x
CC(C)(C)C(=O)Nc1ccc2nc(SCC(=O)N3CCc4ccccc43)sc2c1	x	x	x	-6%	x
CC(C)C[C@H](NC(=O)[C@H]1O[C@@H]1C(=O)O)C(=O)NCCCCN=C(N)N	x	x	x	x	-3
CO[C@H]1COC(=O)[C@H](C)NC(=O)C/C=C\[C@@H](C)[C@H](OC)COC(=O)[C@@H](OCc2ccccc2)/C=C\[C@@H]1C	x	x	x	x	-1
CC(=O)Nc1ccc2nc3ccccc3nc2c1	-2	5	-2	-3%	-33*
C#Cc1ccc2c(c1)C(=O)N(C)Cc1c(C(=O)OCCCOC(=O)c3ncn4c3CN(C)C(=O)c3cc(C#C)ccc3-4)ncn1-2	x	x	x	x	2
O=C1c2ccccc2C(=O)c2[nH]c(=O)[nH]c21	23	u	3	28µM*	-20
CCN(CC)C(=O)c1sc2nc(-c3cccs3)cc(-c3ccc(Cl)cc3)c2c1N	-14	8	-16	28µM*	4
Nc1nc(CN2CCCCCC2)nc(Nc2ccccc2)n1	-32	-3	3	-3%	0
COc1ccc(NC(=O)CC2C(=O)N(c3ccc(OC)cc3)C(=O)N2C2CCCCC2)cc1 (configuration not stated)	x	x	x	-13%	x
Cc1nonc1OCCNCCNc1ccc([N+](=O)[O-])cc1Cl	-1	12	27	-23%	2
COCCN1Cc2cccc(C(=O)Nc3cccc(-c4nc5ccccc5[nH]4)c3)c2C1=O	-73*	-1	26	-2%	-5
COc1ccc2nc(NC(=O)c3cc(=O)c4cc(C)c(C)cc4o3)sc2c1	x	x	x	-14%	x
Cc1ccc(C(=O)Oc2ccc(C(=O)COC(=O)C3CC(=O)N(Cc4ccco4)C3)cc2)cc1 (configuration not stated)	-87*	-7	-1	5%	-1
CN1CCC(N(C)C(=O)c2ccc(Cl)c(S(=O)(=O)N3CCOCC3)c2)CC1	-150*	-12	-194*	-11%	x
Cc1ccc2nsnc2c1NS(=O)(=O)c1c(C)ccc2nsnc12	-9	6	-2	-29%	-12
CC(=O)c1c(C)n([O-])c2cc(C)ccc2[n+]1=O	0	-104*	-5	-6%	0
CCOC(=O)Cn1c(=O)c(-c2ccccc2N)nc2ccccc21	-12	-11	0	-22%	0
COCCN(CCOC)Cc1c(O)ccc2c1O/C(=C\c1ccco1)C2=O	-10	-12	3	-18%	-5
COc1ccc2c(c1)sc1nc(-c3ccccc3)cn12	-40	-91*	-2	-25%	-19
SMILES	KCNH2 3.1 inh	Giardia kill	KCNH2 WT inh	USP1 inh	Coupling enz
CC(C)c1nccn1S(=O)(=O)c1cc(Cl)ccc1Cl	-2	20	-5	-8%	5
CC[C@@H](C)C(NC(=O)OC(C)(C)C)c1cn([C@@H](CCCCNC(=O)OC(C)(C)C)C(=O)N2CCN(C(=O)OC(C)(C)C)CC2)nn1 (some centres not stated)	-5	-9	-291*	u	2
C=C1CCN([C@@H](Cc2ccccc2)C(=O)NCc2ccccc2)S(=O)(=O)c2ccccc21	-11	23	3	-33%	x
O=C(c1ccccc1)c1ccccc1N1C(=O)C=CC1=O	1	0	-4	6%	1
CCCC[C@H](NC(C)=O)C(=O)N[C@@H](CCC(=O)O)C(=O)N[C@@H](Cc1cnc[nH]1)C(=O)N[C@H](Cc1ccccc1)C(=O)N[C@@H](CCCN=C(N)N)C(=O)N[C@H](Cc1c[nH]c2ccccc12)C(=O)NCC(N)=O	x	x	x	x	-2
NC(=O)c1ccccc1NC(=O)NC1CCCCC1	-71*	-3	-3	-19%	-3
O=c1oc2cc(O)ccc2cc1-c1nc2c(s1)CCc1ccccc1-2	-32	12	-157*	242%	-14
COc1ccc(C(CCNCc2ccc(N(C)C)cc2)c2ccccc2OC)cc1 (configuration not stated)	-5	2	-99*	u	1
Cc1ccc(-n2nnnc2SC(C)C(N)=O)c(C)c1 (configuration not stated)	-76*	-6	-3	-6%	2
O=C1c2ccccc2-c2onc3ccc(N4CCCC4)c1c23	19	28	-1	14µM*	-50*
Cc1cc(O)c(C(c2ccccc2)N2CCC(C)CC2)c(=O)n1Cc1ccco1 (configuration not stated)	x	x	x	-22%	x
COc1ccc(N=C2S/C(=C\c3ccc(Cl)c([N+](=O)[O-])c3)C(=O)N2CCN(C)C)cc1	-28	-5	17	-22%	1
CCOc1ccccc1NC(=O)c1cc(S(=O)(=O)N2CCOCC2)cn1C	x	x	x	-3%	x
O=C(NC1CCCc2ccccc21)c1cccnc1 (configuration not stated)	-5	14	-6	-3%	1
c1ccc2c(C3=NNC(=NC4CC4)SC3)c[nH]c2c1	8	31	-10	-20%	5
CCOc1ccc(C(=O)Nc2nnc(SCC(=O)NCC3CCCO3)s2)cc1 (configuration not stated)	16	-94*	0	-7%	4
O=C1C=CC(=O)N1c1ccccc1N1C(=O)C=CC1=O	-193*	7	-135*	-20%	x
O=C(c1cc2sccc2n1Cc1ccc(F)cc1)N1CCN(c2nc3ccccc3s2)CC1	-90*	3	-16	-8%	1
O=C(Oc1cccc(NC(=O)c2ccccc2Cl)c1)c1ccc([N+](=O)[O-])cc1	-13	8	-186*	-22%	-4
N#Cc1c(N2CCN(c3ccc([N+](=O)[O-])cc3)CC2)[n+](=O)c2ccc(Cl)cc2n1[O-]	-97*	u	u	-16%	x
Cc1cc(=O)n2ccccc2c1C#N	-8	5	0	-15%	2
CCCCN(C(=O)c1ccc2c(c1)OCO2)C1CCS(=O)(=O)C1 (configuration not stated)	-76*	-8	1	-11%	x
CCC(=O)N1c2ccc(S(=O)(=O)N3CCN(c4ccc([N+](=O)[O-])cc4)CC3)cc2CC1C (configuration not stated)	-99*	-4	-12	-2%	3
Cc1cc(C)nc(/N=C(\N)Nc2ccc(-c3ccccc3)cc2)n1	-80*	16	32	-10%	3

Screening results as filed in PubChem BioAssay.
